Laboratory results reported in PubChem BioAssay AID1063 (University of Pittsburgh Molecular Library Screening Center, 2008).
In all, about 200,000 compounds went through this assay and about 18,000 (9%) were called active. The sample as a whole holds a higher share of actives than the screen did. A number with no mark means an inactive call. No stated cut-off is given here; in the data, active means inhibition above about 50%; inactive means the rest.

Test: Leishmania major promastigote growth inhibition, primary screen (AID 1063);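 further: promastigotes grown with compound for 44 hours at 28 °C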
Conditions: Leishmania major promastigotes, resazurin fluorescence viability; at 10 µM; stronger effect = higher value

SMILES | inhibition
Cc1nn(-c2ccccc2)c2sc(C(=O)N(Cc3ccco3)C(C)C(=O)NC(C)(C)C)cc12 (centres undefined) | 85.5% (active)
Cc1[nH]n(-c2ccc([N+](=O)[O-])cc2)c(=O)c1C=NCCN1CCN(C(=O)c2ccccc2F)CC1 | -1.62%
COCCn1nnnc1C(c1cc2ccc(OC)cc2[nH]c1=O)N1CCc2ccccc2C1 (centres undefined) | 5.04%
Cc1ccc(NC(=O)Cn2c(=O)n(CCC(=O)NC3CCN(Cc4ccccc4)CC3)c(=O)c3ccccc32)cc1 | 0.09%
Cc1ccc2nc(C)cc(N/N=C/c3ccc(F)cc3)c2c1 | 7.72%
Cc1ccc(S(=O)(=O)N2CC(=O)Nc3ccccc32)cc1C | 3.05%
Cc1cc([N+](=O)[O-])ccc1NCc1cccc([N+](=O)[O-])c1 | -1.47%
CC(=O)c1ccc(N2CCN(S(=O)(=O)c3c(C)[nH]c(=O)[nH]c3=O)CC2)cc1 | -5.88%
O=C(Nc1ccc(Cl)cn1)c1ccc2c(c1)OCCO2 | -10.2%
CC1CCCC(NC(=O)c2cccc(N3CCCC3=O)c2)C1C (centres undefined) | -7.83%
O=C1OCC2=C1C(c1ccccc1)CC(=O)N2c1cccc(F)c1 (centres undefined) | 7.11%
Cc1ccc(/C=N/NC(=O)COc2ccccc2-c2ccccc2)cc1 | 4.74%
CN(C)c1nc(-c2cccnc2)nc(-c2ccc(Cl)cc2)c1C#N | 8.3%
CC(=O)Nc1ccc(C(=O)CSc2nc3ccc(C)cc3[nH]2)cc1 | 52.9% (active)
COc1cc(/C=C/C(=O)OCC(=O)NC(=O)NCc2ccccc2)ccc1OCC#N | -1.09%
CCOC(=O)C1=C(CN2CCc3ccccc32)NC(=O)NC1c1cc(C)ccc1C (centres undefined) | 11.4%
c1ccc2[nH]c(NCCN3CCOCC3)nc2c1 | 0.2%
S=C(NCCc1ccccc1)NCc1ccccc1Cl | -3.26%
CN(Cc1cc2cc(F)ccc2[nH]1)Cc1nc(-c2cnccn2)no1 | -6.82%
COC(=O)/C(NC(C)=O)=C(\C)c1ccc(Cl)cc1 | 0.11%
Cn1c(=O)c2c(nc(N3CCCCCC3)n2CC(=O)c2ccc(Br)cc2)n(C)c1=O | -0.4%
Cn1ncc2c(NNC(=O)Cc3cccc4ccccc34)ncnc21 | 61.6% (active)
Cc1ccc(-c2noc(CCC(=O)Nc3ccccc3N3CCN(C)CC3)n2)cc1 | 57.9% (active)
CC(=O)NCCn1c(SCC(=O)Nc2ccc(C)cc2)nc2ccccc2c1=O | 0.63%

SMILES | inhibition
Cc1ccc2c(=O)oc(N(C)C)nc2c1 | 7.03%
CC(=O)c1cc(C#N)c(SCC(=O)Nc2nccs2)nc1C | 1.83%
COc1cccc(CN(C)CC(=O)Nc2sc3c(c2C#N)CCC3)c1 | -4.03%
O=C(Nc1ccc2c(c1)CCC2)c1cccc(S(=O)(=O)Nc2ccccc2Cl)c1 | 95.5% (active)
O=C1C2C3C=CC(C3)C2C(=O)N1c1ccc(-c2nc3ccccc3c(=O)o2)cc1 (centres undefined) | -7%
O=C(O)CC(SCC(=O)Nc1ccc(Br)cc1)C(=O)O (centres undefined) | -3.9%
CCCCN(C)CCC(=O)Nc1ccc(Cl)cc1 | 63.4% (active)
Nc1[nH]c(=S)nc2nc(-c3ccccc3)c(-c3ccccc3)nc12 | 29.6%
O=C(CC12CC3CC(CC(C3)C1)C2)NCc1ccco1 | -4.33%
COc1ccccc1NC(=O)CSc1nc2sc(C)c(C)c2c(=O)n1Cc1ccco1 | 7.51%
COc1ccc(CCN=C2SCC(=O)N2Cc2ccccc2)cc1OC | 20.8%
CC(C)OC(=O)CN1C(=O)C(=O)c2ccccc21 | 88% (active)
CC(=O)c1ccc2c(c1)c1ccccc1n2CC(C)C | 9.99%
CCN(CC)CCNC(=O)c1ccc(NC(=O)c2c(F)cccc2Cl)cc1 | 7.35%
CC1CCN(S(=O)(=O)c2ccc3ncn(CC(=O)N(C)C4CCCCC4)c(=O)c3c2)CC1 | -0.9%
CCOC(=O)N1CCN(Cc2nc(N)nc(Nc3ccc(C)cc3)n2)CC1 | 3.79%
Fc1ccccc1Cc1ccc(Cl)nn1 | -4.31%
COc1cccc(CN2CCNC(=O)C2CC(=O)N(C)CCc2ccccn2)c1 (centres undefined) | 1.29%
O=C(NCCCN1CCN(Cc2ccccc2)CC1)C1CCN(S(=O)(=O)N2CCCC2)CC1 | -6.76%
CCOc1ccc(C(C)=O)cc1CSc1nnc(-c2ccncc2)n1CCOC | 2.51%
N=c1c2c3c(sc2ncn1N)CCCCC3 | -0.23%
C/C(=N/OC(=O)c1c(-c2c(F)cccc2Cl)noc1C)c1cnccn1 | 0.04%
COc1cc(NC(=S)N2CCCC(C)C2)cc(OC)c1OC (centres undefined) | 4.64%
Cc1cccc2c1N(CC(=O)OC(C)C)C(=O)C2=O | -12.8%

SMILES | inhibition
COCCN(CCOC)S(=O)(=O)c1ccc(C(=O)Nc2nc3c(s2)CCc2ccccc2-3)cc1 | 78.1% (active)
Cc1ccc(S(=O)(=O)c2c(N)n(C)c3nc4ccccc4nc23)cc1 | 99.1% (active)
COC(=O)c1ccc(C2CC(=O)Nc3cc(OC)c(OC)cc32)cc1 (centres undefined) | 53.2% (active)
CCc1cccc2c(C=C(C#N)C#N)cn(CC(=O)N3CCCCC3)c12 | 78% (active)
O=C(CSCc1ccc([N+](=O)[O-])cc1)NCCSCc1ccccc1 | 12.9%
C=CCNC(=O)CC12CC3CC(C1)CC(CC(=O)NCC=C)(C3)C2 | -6.25%
CC(NC(=O)Nc1ccccc1)C(c1cccs1)N1CCN(c2ccccc2)CC1 (centres undefined) | -1.95%
O=C(NCc1ccccc1Cl)C1CCN(S(=O)(=O)N2CCOCC2)CC1 | -5.43%
CN(C)c1ccc(/C=C/C(=O)c2ccc(C(C)(C)C)cc2)cc1[N+](=O)[O-] | 27.1%
CCCCOc1ccc(-c2nnc(-c3ccco3)o2)cc1 | -7.38%
O=C(NN=C1CCC(=NNC(=O)c2cccnc2)CC1)c1cccnc1 | -9.82%
Cc1ccc(CNC(=O)c2cccnc2Cl)cc1 | 0.71%
C=CCO/N=C/C1=C(O)C(C(=O)OC)C(C)(C)CC1=O (centres undefined) | -2.09%
CC(=O)NCC(=O)N(Cc1ccco1)C1(C(=O)NC2CCCC2)CCCCC1 | 1.81%
CC(C)CCN1CCN(Cc2cn[nH]c2C2CCCCC2)CC1CCO (centres undefined) | 24.3%
CC(C)OC(=O)Cn1nc(C(F)(F)F)c2c1CCCC2 | -5.66%
COC(=O)c1cc2c(ccn2C)n1C | -2.26%
Nc1ccc(S(=O)(=O)Nc2nccc(/C=C/c3ccc(Br)s3)n2)cc1 | 1.78%
O=C(CCC1CCCN(C(=O)Cc2ccc(F)cc2)C1)N1CCN(c2ccccn2)CC1 (centres undefined) | 0.87%
COc1cccc(OC)c1C(=O)Nc1ccc(N2CCCCC2)cc1 | -1.53%
CN(C)CCCNC(=O)c1ccc2[nH]c3ccccc3c2c1 | 13%
Cc1ccccc1N1CCN(CCCOc2ccc3c(C)cc(=O)oc3c2)CC1 | 42.5%
Cc1ccc(SC(C)C(=O)NCc2ccc(F)cc2)cc1 (centres undefined) | -1.71%
CC(C)c1nc(N2CCOCC2)c(C#N)c2c1COC(C)(C)C2 | 4.48%

SMILES | inhibition
S=C(NCC1CCCO1)N1CCN(c2ccc(Cl)c(Cl)c2)CC1 (centres undefined) | 17.8%
O=C(/C=C/c1cn(-c2ccccc2)nc1-c1ccc2c(c1)OCCO2)NCCCN1CCOCC1 | 41.1%
CCSc1nc2c(c(=O)[nH]1)C(c1cccnc1)C(C(=O)OC(C)C)=C(C)N2 (centres undefined) | 56% (active)
Cc1cccc(C(=O)Nc2ccc3c(c2)C(=O)N(CC(C)C)C3=O)c1 | -9.76%
c1ccc2c(c1)C(=NC1CCCCC1)NC2=NC1CCCCC1 | 100% (active)
COc1ccccc1N1CCN(CCCCOc2ccc(F)cc2)CC1 | -5.52%
O=C(CC1SCCNC1=O)Nc1ccc(Cl)cc1 (centres undefined) | -5.68%
CCN(c1ccccc1)S(=O)(=O)c1cccc(C(=O)O)c1 | -3.46%
Cc1nc(N2CCCCC2)sc1C=O | 6.31%
CCOc1cccc(/C=C/c2ccc3ccccc3n2)c1OC(C)=O | 66% (active)
COCCNC(=O)NC(=O)COC(=O)C1(c2ccc(Cl)cc2)CC1 | -5.98%
COc1ccc(CCNS(=O)(=O)c2ccc(F)cc2)cc1OC | -4.28%
OCCC1CN(Cc2cnc(-c3ccccc3)s2)CCN1CCc1ccccc1 (centres undefined) | 83.7% (active)
c1ccc(-n2nnnc2-c2cccnc2)cc1 | -7.89%
Cc1ccc2[nH]c(=O)c(CC=C(Cl)Cl)c(C)c2c1 | 5.81%
O=C(c1nnc(-c2ccc(Cl)cc2)o1)C1CCCC1 | -8.13%
Cc1ccc(Nc2cc(C)nc3c(C)ccc([N+](=O)[O-])c23)cc1 | 87.2% (active)
COc1ccc(N2CCN(C(=O)CCSCc3ccccc3F)CC2)cc1 | 3.84%
Cc1cc(Br)ccc1NC(=O)C1CCCO1 (centres undefined) | -3.76%
COc1ccc(C2OCC3(CO2)SC(=O)NC3=O)cc1OC (centres undefined) | -7.62%
COc1ccccc1NC(=O)COC(=O)Cc1ccc(S(=O)(=O)N2CCCCC2)s1 | 6.48%
CCOC(=O)c1[nH]c2ccc(OC)cc2c1NC(=O)N1CCOCC1 | 2.48%
